About 83,000 compounds went through this panel and 20% of them were active in at least one assay; those are over-represented in the sample as a whole.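 Percent growth is the endpoint: 0 to 100 indicates growth inhibition (40 means 60% inhibition), 0 means no net growth, and negative values indicate cell death.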 A number with no mark means an inactive call. Activity calls are given as the source filed them. How the source made its calls: active means growth percent below 10; inactive means the rest.
Experiments:
Test in all cases: NCI-60 one-dose screen, 48 h (100 = growth as untreated, 0 = no growth, -100 = all killed)
Details in all cases: 10 µM unless noted
NCI-H23 lung = test system: NCI-H23 lung
NCI-H226 lung = test system: NCI-H226 lung
NCI-H322M lung = test system: NCI-H322M lung
HOP-62 NSCLC = test system: HOP-62 NSCLC
NCI-H460 lung = test system: NCI-H460 lung
HOP-92 NSCLC = test system: HOP-92 NSCLC
NCI-H522 lung = test system: NCI-H522 lung
A549/ATCC NSCLC = test system: A549/ATCC NSCLC
786-0 renal = test system: 786-0 renal
COLO 205 colon = test system: COLO 205 colon
DU-145 prostate = test system: DU-145 prostate
K-562 leukemia = test system: K-562 leukemia
MALME-3M melanoma = test system: MALME-3M melanoma
MDA-MB-231 breast = test system: MDA-MB-231 breast
RXF 393 renal = test system: RXF 393 renal
SF-268 CNS = test system: SF-268 CNS
SF-295 CNS = test system: SF-295 CNS
SF-539 CNS = test system: SF-539 CNS
UACC-257 melanoma = test system: UACC-257 melanoma
M14 melanoma = test system: M14 melanoma

Compound	growth (NCI-H23 lung)	growth (NCI-H226 lung)	growth (NCI-H322M lung)	growth (HOP-62 NSCLC)	growth (NCI-H460 lung)	growth (HOP-92 NSCLC)	growth (NCI-H522 lung)	growth (A549/ATCC NSCLC)	growth (786-0 renal)	growth (COLO 205 colon)	growth (DU-145 prostate)	growth (K-562 leukemia)	growth (MALME-3M melanoma)	growth (MDA-MB-231 breast)	growth (RXF 393 renal)	growth (SF-268 CNS)	growth (SF-295 CNS)	growth (SF-539 CNS) [%]	growth (UACC-257 melanoma)	growth (M14 melanoma)
COc1ccc(C/C(C)=C(\c2ccc(OCCN3CCCCCC3)cc2)c2ccc(OC(=O)C3CCCCC3)cc2)cc1	63.5%	78.3%	73.5%	74.5%	38.1%	19.6%	63.4%	65.2%	68.9%	10.5%	72.4%	9.51% (active)	66%	67.6%	60.4%	64.2%	86.1%	74.7	77.5%	73.1%
CN[C@@]12CC3(C=CC(=O)C=C3)O[C@]1(Cc1ccc(OC)cc1)N(C)C(=O)N2	91%	89.4%	79.9%	114%	101%	94.4%	-23.6% (active)	74.4%	84.2%	47.3%	101%	13.1%	107%	110%	50.7%	96.7%	109%	45.3	78.8%	63%
CCCCCC(=O)Oc1ccc(/C(=C(\C)c2ccccc2)c2ccc(OCCN(CC)CC)cc2)cc1	79.8%	93.3%	81%	91.7%	52.3%	52.8%	62.4%	67.7%	57.4%	15%	103%	12.2%	65.3%	84.8%	66.9%	71.5%	79.5%	46.8	7.01% (active)	8.98% (active)
Clc1cccc(Nc2nc(Nc3cnc4ccccc4c3)c3[nH]cnc3n2)c1	84.3%	72.3%	89.1%	59.9%	61.1%	7.57% (active)	61.9%	74.4%	109%	79.8%	82.6%	81.5%	116%	47.7%	69.7%	82.4%	94.6%	–	81.7%	88%
CCCNc1nc(SC)nc(-c2cccc(N)c2)c1C#N	93.2%	93.9%	95.8%	78.8%	101%	80.5%	92.9%	104%	102%	119%	109%	96.8%	98%	83.1%	105%	91.6%	98.7%	102	111%	101%
CCN(CC)c1ccc(/C=C/C2=[N+](C)c3ccccc3C2(C)C)cc1	18.6%	9.04% (active)	27.2%	13.8%	3.05% (active)	-10.7% (active)	5.08% (active)	14.4%	8.12% (active)	4.92% (active)	14.3%	28.3%	19%	7.79% (active)	33.7%	17%	-19% (active)	14.7	–	22.4%
O=C1NC(=O)C(CC(=O)n2c(-c3ccccc3)nc3ccccc32)C(=O)N1	97.4%	97.7%	100%	94.4%	102%	97.5%	93%	101%	99.7%	118%	108%	106%	116%	98.9%	101%	99%	97.3%	95.1	112%	108%
CC[n+]1ccc2c(c1)C(=O)c1nccc3c1c-2nc1ccccc13	-27.9% (active)	-67.1% (active)	-16.3% (active)	-27.6% (active)	-82.1% (active)	-11.9% (active)	-38% (active)	-4.31% (active)	-14.4% (active)	-23.8% (active)	-10.9% (active)	20%	-85.5% (active)	-8.92% (active)	-2.9% (active)	-16.4% (active)	-27.6% (active)	–	-8.02% (active)	-16.3% (active)
ClC1=C2NC=NC2n2c(nnc2-c2ccc(Cl)cc2)N1 (configuration not stated)	107%	96.2%	110%	98.7%	106%	109%	73.2%	81.4%	97.2%	89.8%	112%	91.1%	129%	95.6%	101%	111%	97.8%	–	101%	102%
COc1ccc(C(=O)/C=C/c2c(Cl)c3c(c(OC)c2Cl)OCC(=O)N3)cc1	43.1%	62.9%	79.8%	21%	12%	74.5%	12.7%	61.1%	58.2%	62.1%	18.7%	3.42% (active)	66.8%	34.9%	36.3%	29.9%	32.1%	–	50%	17.7%
O=C(CN1CCN(c2cc3c(cc2F)c(=O)c(C(=O)N/N=C/c2ccccc2)cn3C2CC2)CC1)N/N=C\c1ccccc1	94.5%	81.3%	85.4%	109%	66.3%	76%	76.5%	69.9%	90.4%	99.6%	90.4%	56.6%	120%	70.3%	72.7%	72.5%	74.8%	76.2	99%	74.1%
O=C(/C=C\c1cccc([N+](=O)[O-])c1)c1ccccc1	81.3%	70.3%	96.1%	90.8%	87.7%	-27% (active)	-5.55% (active)	92.9%	13.2%	-71% (active)	59%	180%	36.6%	104%	14.9%	25.8%	89.9%	85.4	–	26.8%
CC1=NNC(=O)C1C (configuration not stated)	100%	93.5%	585%	87.4%	114%	102%	85.9%	98.6%	103%	110%	104%	97.3%	467%	109%	90.5%	107%	110%	111	–	96.8%
Nc1cc(-c2nc3sccn3c2-c2ccnc(NCCCNS(=O)(=O)c3ccc(F)cc3)n2)ccc1F	63.5%	50.7%	69.9%	78.1%	47.4%	96.9%	48%	41.4%	61.3%	32.4%	58.6%	26.8%	37.1%	62.5%	52.1%	62%	67.5%	73.2	57.9%	31%
CN1CCN(Cc2ccc(NC(=O)c3cncc(C#Cc4c(N)ncc5ccc(C#N)cc45)c3)cc2C(F)(F)F)CC1	47%	3.8% (active)	-29.2% (active)	58.4%	-73.8% (active)	13.9%	-53.7% (active)	-65.6% (active)	-59.6% (active)	21.2%	-60.2% (active)	-39.3% (active)	-81.9% (active)	-82% (active)	-76.6% (active)	-43.3% (active)	85.9%	39.7	68.7%	-45.5% (active)
CCOC(=O)C(C#N)C1CCCCC1 (configuration not stated)	93.6%	83.4%	92.1%	90.4%	123%	80.7%	96.9%	105%	105%	127%	104%	79.3%	95.6%	81.3%	99.3%	91%	93.5%	122	–	101%

Reference: PubChem BioAssay (NCI)
